Measurements taken from article PMC4336329 (PLoS ONE, 2015).
About 14,000 (4.5%) of roughly 310,000 compounds showed an effect of 50% or more. Effects have a minus sign here. The list comes from a sample in which strong results are over-represented; it also holds similar structures and randomly drawn compounds.

Target: human ether-à-go-go-related gene (hERG) potassium channel (human, UniProt Q12809)
Assay: primary screen, population patch clamp on CHO cells stably expressing hERG; higher = less effect of the substance
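Note: peak tail current of the secondary pulse compared with the same well before compound.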

human ether-à-go-go-related gene (hERG) potassium channel, sequence (Q12809 whole entry, looked up): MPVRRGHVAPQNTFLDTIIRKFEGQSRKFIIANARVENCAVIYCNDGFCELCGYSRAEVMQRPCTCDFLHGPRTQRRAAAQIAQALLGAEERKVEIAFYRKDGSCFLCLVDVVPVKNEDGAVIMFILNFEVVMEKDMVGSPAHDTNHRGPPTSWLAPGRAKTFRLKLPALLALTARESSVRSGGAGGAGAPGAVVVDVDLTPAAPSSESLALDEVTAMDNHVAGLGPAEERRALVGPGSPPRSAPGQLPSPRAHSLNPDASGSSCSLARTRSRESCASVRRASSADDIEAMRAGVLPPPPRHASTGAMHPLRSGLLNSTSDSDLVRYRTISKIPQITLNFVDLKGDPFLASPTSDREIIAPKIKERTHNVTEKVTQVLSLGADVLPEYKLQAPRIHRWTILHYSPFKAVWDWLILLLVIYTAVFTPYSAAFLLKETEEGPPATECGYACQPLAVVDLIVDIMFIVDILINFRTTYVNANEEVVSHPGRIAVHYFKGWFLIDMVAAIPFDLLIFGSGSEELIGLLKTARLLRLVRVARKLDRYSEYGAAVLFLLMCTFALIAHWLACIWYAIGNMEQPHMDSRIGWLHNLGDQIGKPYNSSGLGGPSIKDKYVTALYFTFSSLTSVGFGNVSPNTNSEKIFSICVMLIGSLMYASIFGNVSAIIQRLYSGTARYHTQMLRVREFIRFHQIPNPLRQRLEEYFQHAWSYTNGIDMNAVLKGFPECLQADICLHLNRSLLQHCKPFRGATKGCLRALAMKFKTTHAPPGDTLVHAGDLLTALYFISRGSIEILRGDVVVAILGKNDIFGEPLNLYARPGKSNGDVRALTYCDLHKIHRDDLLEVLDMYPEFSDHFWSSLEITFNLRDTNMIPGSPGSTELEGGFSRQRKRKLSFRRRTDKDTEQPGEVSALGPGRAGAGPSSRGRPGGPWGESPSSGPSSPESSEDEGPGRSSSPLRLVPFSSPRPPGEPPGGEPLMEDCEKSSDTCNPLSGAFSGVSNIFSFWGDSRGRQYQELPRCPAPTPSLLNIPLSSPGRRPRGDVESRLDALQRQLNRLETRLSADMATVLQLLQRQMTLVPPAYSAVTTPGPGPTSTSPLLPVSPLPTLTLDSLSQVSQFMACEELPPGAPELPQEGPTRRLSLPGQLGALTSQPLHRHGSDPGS

| Structure (SMILES) | hERG current change (%, negative = inhibition) at 10uM [%] |
| --- | --- |
| CCCNC(=O)c1ccc2c(=O)n3c(-c4ccc(C)cc4)csc3nc2c1 | 5.26 |
| Clc1ccc(SCCCCN2CCNCC2)cc1.O=C(O)C(=O)O | -48.7 |
| CC(C)CN(CC(C)C)C(=O)c1cccc(S(=O)(=O)N2CCc3ccccc32)c1 | -24.9 |
| COC(=O)c1c(-c2ccccc2)noc1-c1ccccc1 | 2.19 |
| O=C(CN1C(=O)C2CC=CCC2C1=O)Nc1cc(C(F)(F)F)ccc1N1CCCC1 (centres unmarked) | -24.6 |
| CCC(C)(C)NC(=O)C(c1ccncc1)N(Cc1ccc(C)cc1)C(=O)c1csnn1 (centres unmarked) | -14.1 |
| COc1ccc(S(=O)(=O)N2CCCC2C(=O)Nc2ccc(C)cc2)cc1 (centres unmarked) | -15.3 |
| O=C(COC(=O)c1cnccn1)c1cccc([N+](=O)[O-])c1 | 14.4 |
| O=C(c1ccccc1)N1CCC2(CC1)NCCc1[nH]cnc12 | 26.6 |
| O=C(CSc1nnc(-c2ccccc2Br)o1)N1CCN(C(=O)c2ccco2)CC1 | -40.9 |
| CC(=O)N1N=C(c2ccc(C)cc2)OC1c1cccnc1 (centres unmarked) | 8.57 |
| CNC(=O)COC(=O)c1ccccc1NC(=O)c1ccco1 | -52.1 |
| CCOC(=O)c1cc(NCc2cccs2)ccc1N1CCOCC1 | -3.79 |
| CNCc1ccccc1OCc1ccc(F)cc1.Cl | -7.08 |
| O=C(/C=C/c1ccccc1)N1CCN(c2c(Cl)cccc2[N+](=O)[O-])CC1 | -20.8 |
| CN(CCC1CCOCC1)C(=O)C1CCC(=O)N(CCc2ccccc2)C1 (centres unmarked) | -15.1 |
| CCN1CCN(CC(O)COc2ccc(Cl)cc2)CC1.Cl (centres unmarked) | -36.2 |
| CCC1(c2ccccc2)NC(=O)N(CC(=O)NC2(C#N)CCCCC2)C1=O (centres unmarked) | 2.94 |
| CC1=C(C(=O)OCc2ccccc2)C(c2ccc(-c3ccccc3)cc2)NC(=O)N1CCCCCC(=O)O (centres unmarked) | -2.3 |
| COc1ccc(NC(=O)CSCC(=O)N(C)CC(=O)Nc2ccc(Cl)c(C(F)(F)F)c2)cc1 | -68.6 |
| O=C(c1ccccc1OCc1ccc(Cl)cc1)N1CCN(c2ccccn2)CC1 | -42.4 |
| CCOC(=O)COc1ccc(S(=O)(=O)N2CCN(c3ccccc3)CC2)cc1 | -39 |

| Structure (SMILES) | hERG current change (%, negative = inhibition) at 10uM [%] |
| --- | --- |
| CCCCc1ccc(NC(=O)CSc2nc(=O)n(CCN(C)C)c3c2CCC3)cc1 | -56.4 |
| O=C(CSc1nc2ccc([N+](=O)[O-])cc2s1)NCC1CCCO1 (centres unmarked) | -54.4 |
| CCCCCCSc1cc(C)nc2ncnn12 | -42.9 |
| COc1ccc(NC(=O)CN2CCN(CC(=O)Nc3ccc(F)cc3)CC2)cc1Cl | -80.5 |
| CCOC(=O)N1CCN(C(=O)c2cc3c(s2)-c2c(C)cccc2OC3)CC1 | -15.5 |
| CC(=O)N1CCC2(CC1)C/C(=N\NC(=S)Nc1ccccc1C)c1cc(O)ccc1O2 | -61.1 |
| CC(C)C1Cc2c(sc3c2c(=O)n(Cc2ccccc2)c2nncn32)CO1 (centres unmarked) | -11 |
| COC(=O)c1cccc(S(=O)(=O)N2CCC(C)CC2)c1 | -4.23 |
| Cc1cccc(C)c1OCC(O)CNS(=O)(=O)c1ccccc1C(=O)N1CCCCC1 (centres unmarked) | -10.9 |
| CCN1C(=C(C#N)C#N)C=Cc2cc(C)ccc21 | 15.7 |
| COc1ccc(N(CC(=O)NCCSCc2ccc(C)cc2)S(=O)(=O)c2ccccc2)cc1 | 3.04 |
| CN(C(=O)c1cccc(Cl)c1)C1CCCN(Cc2ccccc2F)C1 (centres unmarked) | 0.373 |
| CCC(=O)Oc1cccc(C(=O)Nc2cccc(NC(=O)c3ccco3)c2)c1 | -1.06 |
| COc1ccc(C[C@H]2CN3C(=NC[C@@H]3C(C)C)N2C[C@H](C)NC(=O)c2ccc(C)c(Br)c2)cc1 | -74.5 |
| CCOc1ccccc1N1CCN(C(=O)CNC(=O)c2sc3ccccc3c2Cl)CC1 | 17.4 |
| COc1ccc(C(=O)CC(=O)C(=O)Nc2ccc(OC)c(Cl)c2)cc1 | 12.9 |
| COc1ccc(NC(=S)N(CCO)Cc2cc3c(C)cc(C)cc3[nH]c2=O)cc1 | -48.8 |
| O=c1oc2ccccc2c2c1ncn2-c1ccccc1 | -11.8 |
| CC(=O)N(C)c1ccc(N2CCOCC2)c2c1C(=O)c1ccccc1C2=O | -0.974 |
| COCCCN=Cc1c(C)[nH]n(-c2ccc(Br)c(C)c2)c1=O | -9.32 |
| COc1ccc(N(CC(=O)Nc2ccc(F)cc2F)S(=O)(=O)c2c(C)nn(C)c2C)cc1 | -12.4 |
| O=C(NCCCCCCCCCNC(=O)C(F)(F)F)C(F)(F)F | -4.99 |
